High-throughput results as filed in PubChem.
Hits are enriched below; roughly 6.9% of the tested compounds scored in any of these assays.
VDR inh = Inhibitors of the vitamin D receptor (VDR): qHTS. Vitamin D3 receptor (Homo sapiens), P11473. VDR-SRC2-3 peptide fluorescence polarization, 2 h. Potency, µM, hits mostly inhibitors. 0.93% of 400,000 active. AID 504847, 2011
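VDR–SRC2-3 interaction, FP format. Cmpds 23 nl via pintool, brief spin, 2 h ambient incubation.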
JMJD2A Tudor = qHTS Assay for Inhibitors of JMJD2A-Tudor Domain; Lysine-specific demethylase 4A (Homo sapiens), O75164; AlphaScreen JMJD2A-Tudor / H3K4me3 peptide binding; Potency, µM (titrated, usually from 114 µM), usual class: inhibitors; 4.4% of 390,000 active; also: nearly all actives have a fitted effect of over 50% in size
BAZ2B inh = qHTS Assay for Inhibitors of BAZ2B | AlphaScreen BAZ2B-H3K14Ac peptide displacement | AID 504333, 2011 | 4.4% of 360,000 active | Potency, µM (top dose mostly 114 µM), usual class: inhibitors; also: nearly all actives have a fitted effect of over 60% in size
Target sequence (Q9UIF8 whole entry, looked up): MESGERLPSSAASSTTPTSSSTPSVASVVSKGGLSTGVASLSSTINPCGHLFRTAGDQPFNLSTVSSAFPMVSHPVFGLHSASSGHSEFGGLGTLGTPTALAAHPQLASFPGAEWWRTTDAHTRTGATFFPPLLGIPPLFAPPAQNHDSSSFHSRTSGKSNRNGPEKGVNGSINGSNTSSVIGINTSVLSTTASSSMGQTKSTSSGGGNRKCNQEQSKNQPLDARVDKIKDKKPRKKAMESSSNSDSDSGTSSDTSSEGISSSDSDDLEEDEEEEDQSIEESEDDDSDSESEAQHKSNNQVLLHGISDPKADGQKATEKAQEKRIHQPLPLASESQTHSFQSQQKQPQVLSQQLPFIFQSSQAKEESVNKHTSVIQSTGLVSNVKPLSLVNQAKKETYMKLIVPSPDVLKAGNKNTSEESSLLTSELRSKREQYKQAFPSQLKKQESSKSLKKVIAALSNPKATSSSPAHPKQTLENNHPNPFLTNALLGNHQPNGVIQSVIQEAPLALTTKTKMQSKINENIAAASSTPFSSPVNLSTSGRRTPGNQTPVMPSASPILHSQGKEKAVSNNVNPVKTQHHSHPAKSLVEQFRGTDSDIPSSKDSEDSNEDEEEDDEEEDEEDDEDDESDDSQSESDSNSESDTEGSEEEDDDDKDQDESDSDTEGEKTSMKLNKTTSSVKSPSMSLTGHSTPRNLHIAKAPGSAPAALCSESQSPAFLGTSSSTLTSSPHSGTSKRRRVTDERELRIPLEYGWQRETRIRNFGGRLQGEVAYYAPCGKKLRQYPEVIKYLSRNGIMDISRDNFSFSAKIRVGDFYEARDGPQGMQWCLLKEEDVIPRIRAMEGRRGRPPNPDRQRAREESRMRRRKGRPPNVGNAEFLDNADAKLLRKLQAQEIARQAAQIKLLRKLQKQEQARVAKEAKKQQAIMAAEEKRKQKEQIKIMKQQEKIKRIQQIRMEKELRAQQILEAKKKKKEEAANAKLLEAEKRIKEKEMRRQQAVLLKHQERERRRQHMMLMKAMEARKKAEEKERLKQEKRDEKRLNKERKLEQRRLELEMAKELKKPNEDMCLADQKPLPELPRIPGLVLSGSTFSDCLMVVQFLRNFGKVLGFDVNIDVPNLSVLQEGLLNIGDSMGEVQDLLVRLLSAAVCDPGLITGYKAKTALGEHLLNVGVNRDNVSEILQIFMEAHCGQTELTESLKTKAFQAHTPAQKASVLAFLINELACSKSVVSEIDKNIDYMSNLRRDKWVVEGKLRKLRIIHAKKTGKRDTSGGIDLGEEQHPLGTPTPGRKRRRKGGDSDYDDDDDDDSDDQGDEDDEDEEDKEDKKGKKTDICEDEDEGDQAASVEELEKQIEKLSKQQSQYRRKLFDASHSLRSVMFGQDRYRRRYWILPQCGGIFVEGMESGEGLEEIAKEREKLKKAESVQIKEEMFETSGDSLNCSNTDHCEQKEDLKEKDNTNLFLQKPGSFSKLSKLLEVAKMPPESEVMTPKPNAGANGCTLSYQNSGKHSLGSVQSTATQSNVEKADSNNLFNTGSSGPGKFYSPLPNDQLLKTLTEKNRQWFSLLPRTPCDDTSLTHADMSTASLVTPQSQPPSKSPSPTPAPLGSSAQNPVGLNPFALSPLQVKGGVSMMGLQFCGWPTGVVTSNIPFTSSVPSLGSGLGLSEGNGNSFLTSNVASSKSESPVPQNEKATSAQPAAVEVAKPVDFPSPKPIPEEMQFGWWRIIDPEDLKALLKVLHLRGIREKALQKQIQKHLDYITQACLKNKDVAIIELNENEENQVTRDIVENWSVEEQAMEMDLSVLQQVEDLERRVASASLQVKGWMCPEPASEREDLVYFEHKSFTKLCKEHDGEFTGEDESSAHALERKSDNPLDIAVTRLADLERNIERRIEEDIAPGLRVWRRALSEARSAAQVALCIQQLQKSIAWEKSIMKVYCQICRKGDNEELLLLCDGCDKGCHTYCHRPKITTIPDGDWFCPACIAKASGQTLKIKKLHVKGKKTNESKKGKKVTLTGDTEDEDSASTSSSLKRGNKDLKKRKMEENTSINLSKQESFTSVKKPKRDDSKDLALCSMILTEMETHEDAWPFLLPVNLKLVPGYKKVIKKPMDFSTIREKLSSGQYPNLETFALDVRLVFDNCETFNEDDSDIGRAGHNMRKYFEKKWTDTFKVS
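Complex of BAZ2B and biotin-H3K14Ac (50 nM apiece) forms over 30 min at RT, then faces library compounds up to 110 uM for another 30 min; AlphaScreen beads added, 20 min dark incubation, luminescence read.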
HP1b binding inh = HTS for Inhibitors of HP1-beta Chromodomain Interactions with Methylated Histone Tails. AlphaScreen HP1-beta / biotin-H3K9me3 peptide binding. Potency, µM (doses to about 114 µM), most hits filed as inhibitors. 0.56% of 390,000 active; also: nearly all actives have a fitted effect of over 70% in size
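HP1-beta protein (50 nM final) preincubated 30 min at room temperature with biotinylated H3(1-18)K9me3 peptide (50 nM) in PBS pH 7.4, 0.01% Tween-20, then compound added for 30 min. AlphaScreen streptavidin donor/nickel chelate acceptor beads (10 ug/mL final), 30 min dark, luminescence read.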
PLK1 PBD block = qHTS for Inhibitors of PLK1-PDB (polo-like kinase 1 - polo-box domain): Primary Screen; Potency, µM, most hits filed as inhibitors; Plk1 PBD binding of FITC phosphopeptide, fluorescence polarization; 2.8% of 360,000 active; also: series mostly up to about 57 µM; nearly all actives have a fitted effect of over 65% in size
L3MBTL1 block = qHTS Assay for the Inhibitors of L3MBTL1 | Potency, µM (series often up to 57.1 µM), hits mostly inhibitors | AlphaScreen L3MBTL1–H3K9me1 peptide binding | 0.66% of 230,000 active | Lethal(3)malignant brain tumor-like protein 1 (Homo sapiens), Q9Y468; also: nearly all actives have a fitted effect of over 60% in size
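L3MBTL1 50 nM + b-AHA-H3(1-15)K9me1 75 nM, 30 min RT; compound added, 30 min RT; streptavidin donor/Ni-chelate acceptor beads 10 ug/mL each final, 30 min RT dark; AlphaScreen read.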
G9a confirm = qHTS Assay for Inhibitors of Histone Lysine Methyltransferase G9a: Hit Confirmation. shares compounds with JMJD2A Tudor. G9a H3K9 monomethylation, AlphaScreen, 2 h. Potency, µM, most hits filed as inhibitors. 89% of 370 active. AID 588344, 2011; also: nearly all actives have a fitted effect of over 65% in size
USP1-UAF1 confirm = Inhibitors of USP1/UAF1: Hit Validation in Primary Assay | Potency, µM (top dose mostly 114 µM), usual class: inhibitors | shares compounds with VDR inh | 50% of 50 active | Ub-Rhodamine cleavage, fluorescence kinetic read
VDR confirm = qHTS for Inhibitors of the vitamin D receptor (VDR): Hit Validation in Primary Screen; shares compounds with VDR inh; VDR-coactivator inhibition assay, qHTS confirmation; Potency, µM, actives largely listed as inhibitors; 89% of 840 active
VDR FP fluor = qHTS for Inhibitors of the vitamin D receptor (VDR): Hit Validation using a Fluorescein Assay; Potency, µM (titrated, usually from 57.1 µM), most hits filed as inhibitors; 48% of 840 active; VDR-coactivator binding, fluorescein fluorescence polarization; AID 602200, 2012; shares compounds with VDR inh
VDR bla reporter = qHTS for Inhibitors of the vitamin D receptor (VDR): Hit Validation using a Beta-Lactamase Assay; 23% of 840 active; AID 602202, 2012; Potency, µM (doses to about 46.1 µM), actives largely listed as inhibitors; shares compounds with VDR inh; VDR beta-lactamase reporter cells, FRET ratio; cells co-treated with VDR agonist LG190178
VDR cytotox = qHTS for Inhibitors of the vitamin D receptor (VDR): Hit Validation using a Cytotoxicity Assay; 18% of 840 active; cytotoxicity counter-screen, cell viability, qHTS; Potency, µM (titrated, usually from 48.3 µM), actives largely listed as cytotoxic; shares compounds with VDR inh; also: nearly all actives have a fitted effect of over 75% in size
Large screens that a line does not name were inactive (follow-up assays come after a bar, where shown). Calls follow the shape of the dose curve; as a rule, active = well fitted curve in the direction sought with a large enough effect; inconclusive = small, poorly fitted or top-dose-only effect, or another doubt; inactive = no such curve, though single readings can be large; an effect the other way counts as inactive or inconclusive.

Fc1cccc(CCNCc2ccccn2)c1	JMJD2A Tudor 3.5µM, BAZ2B inh 20µM | G9a confirm 28
Cc1ccc(OCC(=O)N2CCN(Cc3cccnc3)CC2)cc1	JMJD2A Tudor 4µM, HP1b binding inh inconclusive (no result: BAZ2B inh) | G9a confirm 16
O=c1[nH]c2ccccc2n1C1CCN(CCCC(c2ccc(F)cc2)c2ccc(F)cc2)CC1	VDR inh inconclusive, JMJD2A Tudor 40µM, BAZ2B inh inconclusive, HP1b binding inh inconclusive | USP1-UAF1 confirm inconclusive
CN(C)c1ccc(C(=O)c2ccc(N(C)C)cc2)cc1	JMJD2A Tudor inconclusive, BAZ2B inh inconclusive (no result: L3MBTL1 block)
COc1cccc(C2CC3C(=O)C=CC2N3Cc2ccccc2)c1 (configuration not stated)	VDR inh inconclusive | VDR confirm 18 | VDR FP fluor inconclusive | VDR bla reporter 21µM | VDR cytotox inactive
CN1C(=O)C(=Cc2ccc(OCCN(C)c3ccccn3)cc2)C(=O)N(C)C1=O	PLK1 PBD block inconclusive
O=C1NC(=O)C(=Cc2ccc(-c3ccc(S(=O)(=O)N4CCOCC4)cc3)o2)C(=O)N1	VDR inh 22µM, PLK1 PBD block 2.7µM | VDR confirm 19 | VDR FP fluor inconclusive | VDR bla reporter inactive | VDR cytotox inactive
Cn1c(N2CCNCC2)nc2ccccc21	none (no result: L3MBTL1 block)
CSc1ccc(CN2CCN(C(=O)COc3cccc(C)c3)CC2)cc1	JMJD2A Tudor 8.9µM, BAZ2B inh 50µM, HP1b binding inh 40µM | G9a confirm 40
CCC[C@@](C)(COC(N)=O)COC(=O)NC(C)C	none (no result: JMJD2A Tudor, BAZ2B inh, HP1b binding inh, PLK1 PBD block, L3MBTL1 block)
CC1CCCN(C(=O)C2CCC(CNc3c(N4CCCCC4)c(=O)c3=O)CC2)C1 (configuration not stated)	none
COc1ccc(NC(=O)c2ccco2)cc1NC(=O)COc1cc(C)cc(C)c1	none (no result: PLK1 PBD block, L3MBTL1 block)
CN1C(=O)C(=Cc2ccccc2Oc2ccc(Cl)cc2)C(=O)N(C)C1=O	VDR inh 28µM, PLK1 PBD block 4.7µM | VDR confirm 17 | VDR FP fluor 18µM | VDR bla reporter inactive | VDR cytotox inactive
CC1COC2=C1C(=O)C(=O)c1c2ccc2c1CCCC2(C)C (configuration not stated)	VDR inh 7.1µM (no result: JMJD2A Tudor, BAZ2B inh, HP1b binding inh, PLK1 PBD block, L3MBTL1 block) | VDR confirm inconclusive | VDR FP fluor 14µM | VDR bla reporter inactive | VDR cytotox inactive
CC(C)[C@@]1(NC(=O)[C@@H]2C[C@H]3c4cccc5[nH]cc(c45)C[C@@H]3N(C)C2)O[C@@]2(O)[C@H]3CCCN3C(=O)[C@H](Cc3ccccc3)N2C1=O	none (no result: JMJD2A Tudor, BAZ2B inh, HP1b binding inh, PLK1 PBD block, L3MBTL1 block)
CCc1nc(-c2ccc(C)nc2OC)no1	none (no result: L3MBTL1 block) | G9a confirm 1.8
C/C(=C\c1ccc(N(C)C)cc1)[N+](=O)[O-]	VDR inh 20µM, PLK1 PBD block inconclusive | VDR confirm 6.7 | VDR FP fluor inconclusive | VDR bla reporter inactive | VDR cytotox inconclusive
O=C(c1c[nH]c(C(=O)C(Cl)(Cl)Cl)c1)c1ccccc1Cl	JMJD2A Tudor inconclusive, BAZ2B inh inconclusive (no result: L3MBTL1 block)
CN(C)c1ccc(/C=C/[N+](=O)[O-])cc1	VDR inh inconclusive | VDR confirm inconclusive | VDR FP fluor inactive | VDR bla reporter inactive | VDR cytotox inactive
Cn1c(O)c(N=Nc2ccc(S(=O)(=O)N3CCOCC3)cc2)c(=O)n(C)c1=O	none
CCCCCCCCc1[se]c2ccccc2c1[Se]c1ccccc1	none (no result: JMJD2A Tudor, BAZ2B inh, HP1b binding inh, PLK1 PBD block, L3MBTL1 block)
NCCc1ccccn1	none (no result: JMJD2A Tudor, BAZ2B inh, HP1b binding inh, PLK1 PBD block, L3MBTL1 block)
C#CCOC(C(=O)OCCN(C)C)(c1ccccc1)c1ccccc1	none (no result: JMJD2A Tudor, BAZ2B inh, HP1b binding inh, PLK1 PBD block, L3MBTL1 block)
COc1cc(OC)c2c(c1)OC(c1ccc(OC)c(OC)c1)C(O)C2 (configuration not stated)	none (no result: JMJD2A Tudor, BAZ2B inh, HP1b binding inh, PLK1 PBD block, L3MBTL1 block)
COc1ccc(NC(=O)CCCn2c(=O)oc3ccccc32)cc1Cl	none
c1ccc(CNCCc2ccc3c(c2)OCO3)nc1	JMJD2A Tudor inconclusive, BAZ2B inh 45µM | G9a confirm inconclusive
O=C(COc1ccc(Cl)cc1)N1CCN(Cc2ccc([N+](=O)[O-])cc2)CC1	JMJD2A Tudor 11µM, HP1b binding inh inconclusive (no result: BAZ2B inh) | G9a confirm 35
C[C@H]1COC2=C1C(=O)C(=O)c1c2ccc2c1CCCC2(C)C	VDR inh 11µM, JMJD2A Tudor 32µM, BAZ2B inh 14µM, HP1b binding inh inconclusive, PLK1 PBD block 27µM, L3MBTL1 block inconclusive | VDR confirm 20 | VDR FP fluor 25µM | VDR bla reporter inactive | VDR cytotox inactive
Cc1cc(N2CCNCC2)nc2ccccc12	PLK1 PBD block 27µM | G9a confirm inconclusive
O=c1oc(Cl)c(Cl)c2ccccc12	VDR inh 25µM, JMJD2A Tudor inconclusive, BAZ2B inh inconclusive, PLK1 PBD block 0.34µM | USP1-UAF1 confirm 7.4µM | VDR confirm 5 | VDR FP fluor inconclusive | VDR bla reporter inconclusive | VDR cytotox 17µM
O=C(O)[C@H]1[C@H]2CN[C@H](C(=O)O)[C@H]21	none (no result: JMJD2A Tudor, BAZ2B inh, HP1b binding inh, PLK1 PBD block, L3MBTL1 block)
NC(CCCCCP(=O)(O)O)C(=O)O (configuration not stated)	none (no result: JMJD2A Tudor, BAZ2B inh, HP1b binding inh, PLK1 PBD block, L3MBTL1 block)
C[C@H]1C(=O)O[C@@H]2CCN3CC=C(COC(=O)[C@@](C)(O)[C@@]1(C)O)[C@H]23	none (no result: JMJD2A Tudor, BAZ2B inh, HP1b binding inh, PLK1 PBD block, L3MBTL1 block)
